Potency data for 36 compounds are collected here from PubChem BioAssay AID2113 (National Center for Advancing Translational Sciences (NCATS), 2009).

Records with an inconclusive call do not appear. Entries that show only a call come without a potency. The source made the active and inactive calls. Calls come from the whole dose curve; as a rule, active = well fitted curve in either direction with a large enough effect; inconclusive = small, poorly fitted or top-dose-only effect; inactive = no such curve, though single readings can be large or run the other way.
Potency is the fitted concentration of half-maximal effect.

The target of the test is Lysosomal alpha-glucosidase (Homo sapiens) (UniProt P10253). The test is described as follows: Confirmation of Inhibitors and Activators of Human alpha-Glucosidase From Spleen Homogenate.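 For Potency: fluorescence of 4-methylumbelliferone released from a fluorogenic glucopyranoside substrate at pH 5.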 The note with it: alpha-glucosidase enzyme activity; series mostly up to 60.5 µM. The method, boiled down: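 Fluorogenic assay using human spleen homogenate (1 ug) as enzyme source with 1 mM 4-methylumbelliferyl-alpha-D-glucopyranoside, pH 5.0 citrate buffer, 40 min at 37 C. 4-MU read (Ex 365/Em 440) after NaOH/glycine stop; AC50 from Hill fits.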
Take `COc1cc(/C=C/c2ccc3ccccc3n2)cc(OC)c1O`: the Potency entry is “inactive”.

Turning to `COc1ccc(C(=O)N2CCN(c3ccc([N+](=O)[O-])c(NCCc4ccc(OC)c(OC)c4)c3)CC2)cc1`, the Potency entry is “inactive”.

On to `O=C(NCCCN1CCOCC1)c1cccs1`, for which the Potency result is “inactive”.

Consider `Cc1sc(-c2cc3c(ccc4ccccc43)oc2=O)nc1-c1ccccc1`, for which the Potency result is “inactive”.

For `COc1cccc(CCn2c(N)cc(=O)[nH]c2=S)c1OC`, the Potency entry is “inactive”.

As for `Cc1sc(-c2cc3cc(Cl)ccc3oc2=O)nc1-c1ccccc1`, the Potency entry is “inactive”.

Regarding `CCCN1CNc2c(c(=O)[nH]c(=S)n2-c2ccc(Cl)cc2)C1`, the Potency result is “inactive”.

Consider `COc1ccc(CCn2c3c(c(=O)[nH]c2=O)C(NC(=O)c2cccs2)(C(F)(F)F)C(=O)N3)cc1OC` (stereo unspecified), for which the Potency result was “inactive”.

In the case of `O=C(O)Cc1sc(-c2cc3ccccc3oc2=O)nc1-c1ccc(-c2ccccc2)cc1`, the Potency entry is “inactive”.

Take `O=C(Nc1cc(S(=O)(=O)N2CCOCC2)ccc1N1CCCC1)c1cc(=O)[nH]c2ccccc12`: the Potency result is “inactive”.

With `O=C(COc1ccc2ccccc2c1)N1CCN(C(=O)c2ccco2)CC1`, the Potency entry was “inactive”.

On to `CCS(=O)(=O)N1Cc2ccccc2CC1C(=O)Nc1ccc(NC(C)=O)cc1` (stereo unspecified), for which the Potency entry is “inactive”.

On to `COc1ccc(CCn2c(=S)[nH]c(=O)c3c(C)cc(C)nc32)cc1OC`, for which the Potency result was “inactive”.

As for `COc1cccc(S(=O)(=O)N2CCOCC2)c1`, the Potency result was “inactive”.

Take `O=S(=O)(c1ccc(Cl)cc1)N1CCN(c2nc(Nc3cc(Cl)ccc3O)nc3ccccc23)CC1`: the Potency entry was “inactive”.

For the compound `Cc1ccc2c(=O)c3ccccc3n(CCCN)c2c1C`, the Potency result is “inactive”.

Regarding `O=S(=O)(c1ccc(Cl)cc1)N1CCOCC1`, the Potency result is “inactive”.

`COc1ccc(CCn2c3c(c(=O)[nH]c2=S)CN(c2ccccc2)CN3)cc1OC`: the Potency was 8.91 µM (active).

In the case of `Cc1ccc(N2CCN(S(=O)(=O)c3ccc4c(c3)CC(=O)N4)CC2)cc1`, the Potency entry was “inactive”.

Regarding `N#Cc1c(-c2ccccc2)nc(SCc2nc(N)nc(N3CCCCC3)n2)[nH]c1=O`, the Potency result is “inactive”.

Take `CCCN1CNc2c(c(=O)[nH]c(=S)n2CCc2cccc(C)c2)C1`: the Potency is 35.5 µM (active).

On to `CCCn1c(N)c(CC)c(=O)[nH]c1=O`, for which the Potency entry is “inactive”.

For the compound `CC1(CCc2ccc3c(c2)OCO3)NC(=O)c2ccccc2N1` (stereo unspecified), the Potency result is “inactive”.

As for `COc1ccc(S(=O)(=O)N2CCN(C(=O)COc3ccc4c(C)cc(=O)oc4c3)CC2)cc1`, the Potency entry is “inactive”.

In the case of `CCCN1CNc2c(c(=O)[nH]c(=S)n2CCC(C)(C)C)C1`, the Potency result is “inactive”.

For the compound `COc1cc(=O)[nH]c(=O)n1C(=O)Cc1ccccc1`, the Potency result was “inactive”.

On to `O=S(=O)(c1ccc(Br)cc1)N1CCOCC1`, for which the Potency entry was “inactive”.

Consider `O=C(Cc1ncc(C(F)(F)F)cc1Cl)NCCc1ccccc1`, for which the Potency result was “inactive”.

`O=C(NN=C1c2ccccc2-c2ccccc21)c1cccc(S(=O)(=O)N2CCOCC2)c1`: the Potency entry was “inactive”.

With `COC(=O)CSc1ccc(C#N)c(SCC(=O)OC)c1`, the Potency entry is “inactive”.

Take `CCCN1CNc2c(c(=O)[nH]c(=S)n2CCc2cccc(C)c2C)C1`: the Potency was 12.6 µM (active).

For the compound `O=S(=O)(c1ccccc1)N1CCNCC1`, the Potency result was “inactive”.

As for `Cc1nnc(SCC(=O)Nc2ccc3c(c2)COC3=O)n1-c1ccccc1`, the Potency entry was “inactive”.

On to `C/C=C1\COC(C(=O)NCCN2CCOCC2)(C(F)(F)F)C=C1C=C1CCCCC1` (stereo unspecified), for which the Potency entry is “inactive”.

Take `Cc1cccc(-n2c(N)cc(=O)[nH]c2=S)c1C`: the Potency result was “inactive”.

For `CCOC(=O)N1CCN(c2cc(N(C)CCO)c([N+](=O)[O-])c3nonc23)CC1`, the Potency result was “inactive”.
